Screening results deposited in PubChem by National Center for Advancing Translational Sciences (NCATS).
TGFb_SMAD3_inh – blocks TGF-b signaling | HepG2 CAGA-GFP TGF-b/SMAD3 reporter, GFP fluorescence, 18 h; TGF-beta stimulated, 500 pg/mL final | Potency, µM (top dose mostly 46.1 µM), inactives show top-dose activity, negative = inhibition, hits mostly inhibitors | 410,000 compounds, 1.2% hits | AID 588855; further: on the % scale 0 is the no-effect control and ±100 the full control effect; nearly all actives have a fitted effect of over 65% in size
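HEPG2 CAGA-GFP reporter cells (1000/well, DMEM with 1% FBS) received compounds, then recombinant TGF-beta at 500 pg/mL final for 18 hours at 37 degrees C. Per-cell GFP summed per well was normalised to unstimulated and stimulated DMSO controls before curve fitting.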
VP16_counter – counter-screen for ROR gamma inhibitors: Gal4-VP16 reporter; 310,000 compounds, 3.5% hits; AID 2546; Potency, µM (doses to about 53.6 µM), for the others: at the highest dose activity, negative = inhibition, most hits filed as inhibitors; Drosophila S2 Gal4-VP16 UAS-luciferase, luminescence, 20 h;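 further: Gal4-VP16 expression switched on by copper sulfate through the metallothionein promoter; on the % scale 0 is the no-effect control and ±100 the full control effect; nearly all actives have a fitted effect of over 50% in size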
RORgamma_inh – inhibitors of mouse ROR gamma transcriptional activity; 310,000 compounds, 5.4% hits; Drosophila S2 Gal4-RORgamma UAS-luciferase reporter, 20 h; Potency, µM (doses to about 53.6 µM), for inactives: at the top dose activity change, negative = inhibition, actives largely listed as inhibitors; P51450; AID 2551; further: on the % scale 0 is the no-effect control and ±100 the full control effect; nearly all actives have a fitted effect of over 60% in size
Target sequence (P51450 whole entry, looked up, the tested form may be a part): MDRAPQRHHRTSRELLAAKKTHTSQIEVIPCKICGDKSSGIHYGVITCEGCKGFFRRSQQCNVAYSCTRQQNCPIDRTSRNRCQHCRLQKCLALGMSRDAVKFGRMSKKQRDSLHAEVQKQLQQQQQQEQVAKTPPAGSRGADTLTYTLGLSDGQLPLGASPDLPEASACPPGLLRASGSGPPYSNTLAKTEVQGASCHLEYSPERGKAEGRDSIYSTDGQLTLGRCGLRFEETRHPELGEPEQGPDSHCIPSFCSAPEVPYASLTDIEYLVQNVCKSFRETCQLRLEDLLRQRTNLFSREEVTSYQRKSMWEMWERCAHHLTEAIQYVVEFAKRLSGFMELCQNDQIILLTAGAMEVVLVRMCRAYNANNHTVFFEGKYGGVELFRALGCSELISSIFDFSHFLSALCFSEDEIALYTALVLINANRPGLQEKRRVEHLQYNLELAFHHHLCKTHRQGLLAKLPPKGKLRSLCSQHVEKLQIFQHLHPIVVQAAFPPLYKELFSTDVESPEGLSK
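Stably transfected Drosophila Schneider cells are the test system, with ROR gamma fused to Gal4 and luciferase under UAS control; luminescence is read after 20 hr of 700 uM copper sulfate induction at ambient temperature.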
HepG2_tox – counter-screen for TGF-b inhibitors: cytotoxicity in HepG2 cells. AID 588856. HepG2 CAGA-GFP viability, ATP luminescence, 18 h. Potency, µM (highest dose often 46.1 µM), without a hit: at the top dose activity change, negative = cytotoxicity, actives largely listed as cytotoxic. 410,000 compounds, 0.76% hits
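CellTiter-Glo luminescence gave cytotoxicity after 18 hours at 37 degrees C. The cells were HepG2 CAGA-GFP in 1% FBS DMEM, stimulated with 500 pg/mL TGF-beta after compound addition. %Activity was normalised to no-cell wells (complete cell-killing) and DMSO (no toxicity), and curves were fitted and classified.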
ATXN2_expr_inh – ATXN2 expression inhibition; AID 1745845; HEK-293 ATXN2-luciferase reporter, luminescence, 24 h; 360,000 compounds, 0.72% hits; Potency, µM (titrated, usually from 57 µM), for inactives: at the top dose activity change, negative = inhibition, hits mostly inhibitors; further: on the % scale 0 is the no-effect control and ±100 the full control effect; nearly all actives have a fitted effect of over 55% in size
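ATXN2-luciferase reporter cells (luciferase flanked by upstream and downstream ATXN2 gene portions) were treated 24 h at 37 °C with compounds at up to 57 uM. SteadyGlo luminescence gave expression; GF-AFC fluorescence gave viability.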
ATXN_viability – reduces viability in counter-screen for ATXN expression inhibitors | S2 cells (HEK-293 line with an ATXN2-luciferase reporter) viability, CellTiter-Fluor protease fluorescence, 24 h | Potency, µM (top dose mostly 56.7 µM), hits mostly cytotoxic | 400,000 compounds, 0.49% hits; further: nearly all actives have a fitted effect of over 40% in size
* hit, by the source's call; i = inactive; ? = inconclusive; · = no result shown. Compounds with a hit are over-represented: about 6.3% of the library has one in this group of screens. The call rests on the fitted dose curve; in most records, active means well fitted curve in the direction sought with a large enough effect; inconclusive means small, poorly fitted or top-dose-only effect, or another doubt; inactive means no such curve, though single readings can be large; an effect the other way counts as inactive or inconclusive. Potency means the concentration at half of the fitted maximal effect.

SMILES TGFb_SMAD3_inh VP16_counter RORgamma_inh HepG2_tox ATXN2_expr_inh ATXN_viability
Cc1cc(C)c2c(CC(=O)N3CCN(c4cccc(Cl)c4)CC3)coc2c1 ? · · 2% -19% i
Cc1ccc(F)cc1S(=O)(=O)NCc1nc(N2CCCC2)c2cccc(C)c2n1 · · · · · i
Cc1cc(NN)nc(Cc2ccccc2)n1 0% 5% -41% -8% -15% ?
CC(C)(C=O)C1=CC(=O)c2ccccc2C1=O ? 5µM* 14µM* -101% 16µM* ·
Brc1ccccc1/C=N/Nc1ccc2ccccc2n1 0% 8.9µM* 0.32µM* -1% 56% i
O=C(c1cc(-c2ccc(Cl)cc2Cl)on1)N1CCCC1 5% 10µM* 8.9µM* 9% -38% i
O=C(N/N=C/c1cc(Cl)ccc1O)c1cccnc1 -2% 0.71µM* 1.1µM* -22% ? i
CCCNC(=O)CCC(=O)Nc1ncc(-c2ccc(C)cc2)n1C 6% 5.6µM* 3.5µM* 0% 37% i
